“And” between values parts separate entries of the source, which are not always exact repeats. Equal values may be shown once. Hit rate of the full screen: of about 5,500 compounds, about 2,000 (36%) were called active. About 18% were inconclusive and are not listed. Some of the results follow. Values without a mark were called inactive. No stated cut-off is given here; in the data, active means normalized growth mostly below about 0.91 (no sharp cut-off); inconclusive means no clear call, values can overlap the other calls; inactive means mostly above about 0.92.
Assay: chemical genetic growth profiling, strain panel (AID 1159580);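 further: tested at 20 µM; growth read once vehicle control cultures reached saturation at 30 °C; 1 = growth at the plate median or of vehicle wells; lower values mean less growth of the strain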
Conditions: S. cerevisiae deletion strains, growth OD

What does the source list for `CCOC(=O)c1c(C)cc(OC)cc1O`?
normalized growth (locus YAL013W, strain DEP1, active compounds read low): 1; normalized growth (locus YAL021C, strain ccr4, active compounds read low): 1.02; normalized growth (locus YAL026C, strain drs2, active compounds read low): 0.977; normalized growth (locus YAL030W, strain snc1, active compounds read low): 0.962; normalized growth (locus YBL061C, strain skt5, active compounds read low): 0.981; normalized growth (locus YBR009C, strain hhf1, active compounds read low): 0.962; normalized growth (locus YBR021W, strain FUR4, active compounds read low): 0.971; normalized growth (locus YBR023C, strain chs3, active compounds read low): 0.97; normalized growth (locus YBR171W, strain sec66, active compounds read low): 0.934; normalized growth (locus YBR229C, strain ROT2, active compounds read low): 1; normalized growth (locus YBR231C, strain swc5, active compounds read low): 0.987; normalized growth (locus YBR279W, strain paf1, active compounds read low): 0.993; normalized growth (locus YCL011C, strain gbp2, active compounds read low): 0.975; normalized growth (locus YCL016C, strain dcc1, active compounds read low): 0.971; normalized growth (locus YCL029C, strain bik1, active compounds read low): 0.949; normalized growth (locus YCL061C, strain MRC1, active compounds read low): 0.972; normalized growth (locus YCL069W, strain vba3, active compounds read low): 0.969; normalized growth (locus YCR088W, strain abp1, active compounds read low): 0.953; normalized growth (locus YDL005C, strain med2, active compounds read low): 1.01; normalized growth (locus YDL035C, strain GPR1, active compounds read low): 0.983; normalized growth (locus YDL040C, strain nat1, active compounds read low): 0.959; normalized growth (locus YDL074C, strain BRE1, active compounds read low): 0.955; normalized growth (locus YDL101C, strain DUN1, active compounds read low): 1.01; normalized growth (locus YDL134C, strain PPH21, active compounds read low): 0.996; normalized growth (locus YDL185W, strain tfp1, active compounds read low): 0.984; normalized growth (locus YDL192W, strain arf1, active compounds read low): 0.942; normalized growth (locus YDR001C, strain nth1, active compounds read low): 0.96; normalized growth (locus YDR069C, strain doa4, active compounds read low): 0.999; normalized growth (locus YDR101C, strain arx1, active compounds read low): 0.917 (active); normalized growth (locus YDR137W, strain rgp1, active compounds read low): 0.784 (active); normalized growth (locus YDR150W, strain NUM1, active compounds read low): 1.01; normalized growth (locus YDR159W, strain sac3, active compounds read low): 0.926; normalized growth (locus YDR162C, strain NBP2, active compounds read low): 1.01; normalized growth (locus YDR195W, strain ref2): 1.1; normalized growth (locus YDR297W, strain sur2, active compounds read low): 0.975; normalized growth (locus YDR318W, strain mcm21, active compounds read low): 0.902 (active); normalized growth (locus YDR334W, strain swr1, active compounds read low): 0.979; normalized growth (locus YDR335W, strain msn5, active compounds read low): 0.991; normalized growth (locus YDR388W, active compounds read low): 0.958; normalized growth (locus YDR392W, strain spt3, active compounds read low): 0.724 (active); normalized growth (locus YDR502C, strain sam2, active compounds read low): 0.921 (active); normalized growth (locus YEL003W, strain gim4, active compounds read low): 0.964; normalized growth (locus YEL037C, strain rad23, active compounds read low): 0.978; normalized growth (locus YEL061C, strain CIN8 (second series), active compounds read low): 0.962; normalized growth (locus YEL061C, strain CIN8, active compounds read low): 0.989; normalized growth (locus YER015W, strain faa2, active compounds read low): 0.991; normalized growth (locus YER016W, strain bim1, active compounds read low): 0.975; normalized growth (locus YER110C, active compounds read low): 0.899 (active); normalized growth (locus YER111C, strain swi4, active compounds read low): 0.985; normalized growth (locus YER155C, strain BEM2 (second series), active compounds read low): 0.609 (active); normalized growth (locus YER155C, strain BEM2, active compounds read low): 0.985; normalized growth (locus YER167W, strain BCK2, active compounds read low): 0.935; normalized growth (locus YFR010W, strain ubp6, active compounds read low): 0.99; normalized growth (locus YGL078C, strain dbp3, active compounds read low): 0.963; normalized growth (locus YGL086W, strain mad1, active compounds read low): 0.943; normalized growth (locus YGL167C, strain pmr1, active compounds read low): 0.973; normalized growth (locus YGL173C, strain kem1, active compounds read low): 0.985; normalized growth (locus YGL227W, strain vid30, active compounds read low): 0.963; normalized growth (locus YGL240W, strain doc1, active compounds read low): 0.903; normalized growth (locus YGL248W, strain PDE1, active compounds read low): 1; normalized growth (locus YGL253W, strain hxk2, active compounds read low): 0.994; normalized growth (locus YGR078C, strain PAC10, active compounds read low): 0.965; normalized growth (locus YGR135W, strain pre9, active compounds read low): 0.912; normalized growth (locus YGR229C, strain SMI1, active compounds read low): 0.972; normalized growth (locus YGR252W, strain gcn5, active compounds read low): 0.918; normalized growth (locus YHR013C, strain ard1, active compounds read low): 0.969; normalized growth (locus YHR027C, strain rpn1, active compounds read low): 0.988; normalized growth (locus YHR030C, strain SLT2, active compounds read low): 0.983 and 0.948; normalized growth (locus YHR079C, strain IRE1 (second series), active compounds read low): 0.912 (active); normalized growth (locus YHR079C, strain IRE1, active compounds read low): 0.956; normalized growth (locus YHR094C, strain hxt1, active compounds read low): 0.946; normalized growth (locus YHR129C, strain ARP1, active compounds read low): 0.983; normalized growth (locus YHR142W, strain chs7, active compounds read low): 0.918; normalized growth (locus YHR200W, strain rpn10, active compounds read low): 0.926; normalized growth (locus YIL066C, strain RNR3, active compounds read low): 1; normalized growth (locus YIL073C, strain SPO22, active compounds read low): 0.891; normalized growth (locus YIL125W, strain kgd1, active compounds read low): 0.929 (active); normalized growth (locus YIR030C, strain dcg1, active compounds read low): 0.94; normalized growth (locus YJL092W, strain hpr5, active compounds read low): 0.96; normalized growth (locus YJL095W, strain BCK1 (second series), active compounds read low): 0.976; normalized growth (locus YJL095W, strain BCK1, active compounds read low): 0.951 and 0.943; normalized growth (locus YJL115W, strain asf1, active compounds read low): 0.981; normalized growth (locus YJL129C, strain trk1, active compounds read low): 0.933; normalized growth (locus YJL134W, strain LCB3, active compounds read low): 0.988; normalized growth (locus YJL154C, strain vps35, active compounds read low): 0.97; normalized growth (locus YJL164C, strain tpk1, active compounds read low): 0.911 (active); normalized growth (locus YJL166W, strain qcr8, active compounds read low): 0.97; normalized growth (locus YJL168C, strain set2, active compounds read low): 0.959; normalized growth (locus YJL187C, strain SWE1 (second series), active compounds read low): 1; normalized growth (locus YJL187C, strain SWE1, active compounds read low): 0.979; normalized growth (locus YJR043C, strain POL32, active compounds read low): 0.921; normalized growth (locus YJR066W, strain TOR1, active compounds read low): 0.9

Source: PubChem BioAssay AID1159580 (chemical genetic matrix, 2015)
